The source of these data is PubChem BioAssay.

Structures are written as SMILES. Values without a mark were called inactive.

The assay is described as follows: growth effects on S. cerevisiae YJM789 – YJM789 clinical isolate, OD600, 24 h, basal, primary screen (AID 1089).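 Note: growth of clinical yeast isolate S. cerevisiae YJM 789 seeded 1000 cells per well; test concentration not given here.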 Particulars: higher = more signal, called active from +8 up or from −8 down.
`CC(C)CN1CCc2nc(-c3ccccc3)c3c(c2C1)CO[C@@H](C)C3`: the z-score is -0.319. On to `COCC#Cc1ccc([C@@H]2N[C@H](C(=O)O)CC[C@H]2C)cc1`, for which the z-score was -1.63.

On to `C[C@@H](c1ccccc1)N1C(=O)[C@H]2[C@H]3[C@H](O)[C@H](O)CC(=NOC[C@@H](O)COCc4ccco4)[C@H]3CC[C@H]2C1=O`, for which the z-score was 0.342. As for `CCOC(=O)[C@H](CC(C)C)NC(=O)CCC1CC(OC(=O)NCc2ccc3c(c2)OCO3)CC2(CCCC(COC(=O)NCCc3ccc(Cl)cc3)O2)O1` (some centres not stated), the figure is -1.06. For `C#CCCCON=C1C[C@@H](O)[C@@H](O)[C@@H]2[C@@H]3C(=O)N(C4CCCCC4)C(=O)[C@@H]3CC[C@@H]12` the value was -1.83; for `CC(C)=CCCC(C)=CCON=C1C[C@@H](O)[C@@H](O)[C@@H]2[C@@H]3C(=O)N(c4cccc(Oc5ccccc5)c4)C(=O)[C@@H]3CC[C@H]12`, 0.788; for `COc1ccc(O[C@H]2C=C[C@@H](C#Cc3ccccc3)O[C@@H]2CO)cc1`, -0.315. Regarding `CCCNC(=O)OC[C@H]1O[C@H](CCON=C[C@@H](NS(=O)(=O)c2ccc(C)cc2)[C@H](C)C=CCC(=O)OC)C=C[C@@H]1Oc1ccc(OC)cc1`, the z-score was -1.21.

In the case of `COC(=O)[C@H](C)NC(=O)CCC1CC(OC(=O)NCc2cccc3ccccc23)CC2(CCCC(COC(=O)NCCCN3CCCC3=O)O2)O1` (some centres not stated), the z-score was 0.691.

`COC(=O)[C@H](C)NC(=O)CCC1CC(OC(=O)NCCc2ccc(F)cc2)CC2(CCCC(COC(=O)NCC3CCCCC3)O2)O1` (some centres not stated): the z-score was -0.797. As for `COC(=O)[C@H](C)NC(=O)CCC1CC(OC(=O)NCc2ccc3c(c2)OCO3)CC2(CCCC(COC(=O)NCCc3ccc(Cl)cc3)O2)O1` (some centres not stated), the figure is 0.341.

Consider `COc1ccc(COC(=O)NN=C2C[C@@H](O)[C@@H](O)[C@@H]3[C@@H]4C(=O)N([C@@H](C)c5ccccc5)C(=O)[C@@H]4CC[C@@H]23)cc1`, for which the z-score is -0.735. For `COc1ccc(O[C@H]2C=C[C@@H](c3ccccc3)O[C@@H]2COC(=O)CCC(C)=NOC[C@@H](O)COCc2ccco2)cc1` the value was -1.2. As for `CCN1C(=O)[C@H]2[C@H]3[C@H](O)[C@H](O)CC(=NOCC(C)C)[C@H]3CC[C@H]2C1=O`, the figure is -0.349; as for `CC(=O)OC[C@H]1O[C@H](C#CCC2CCCCC2)C=C[C@@H]1OC(C)=O`, 0.877. With `CCN1C(=O)[C@H]2[C@H]3[C@H](O)[C@H](O)CC(=NOC[C@@H](O)[C@H]4O[C@@H]5OC(C)(C)O[C@@H]5[C@H]4O)[C@@H]3CC[C@H]2C1=O`, the z-score is 0.141.

Consider `C[C@@H]1CC[C@@H](C(=O)O)N[C@H]1c1cccc(N2CCOCC2)c1`, for which the z-score was 0.395. For `CCOC(=O)NN=C1C[C@@H](O)[C@@H](O)[C@@H]2[C@@H]3C(=O)N(c4ccc(F)cc4F)C(=O)[C@@H]3CC[C@H]12` the value was -0.01; for `CCC1=NOC(CCC2CC(OC(=O)NCc3cccc4c3OCO4)CC3(CCCC(COC(=O)NCCc4ccc(Cl)cc4)O3)O2)C1` (configuration not stated), -0.57. For `CCOC(=O)CCN1C(=O)[C@H]2[C@H]3[C@H](O)[C@H](O)CC(=NO[C@@H]4O[C@H](CO)[C@@H](O)[C@H](O)[C@H]4O)[C@@H]3CC[C@H]2C1=O` the value was -0.476; for `CCOC(=O)[C@H](CC(C)C)NC(=O)CCC1CC(OC(=O)NCc2ccc3c(c2)OCO3)CC2(CCCC(COC(=O)NCc3ccccc3)O2)O1` (some centres not stated), 0.177. For `CC(C)C(=O)N[C@H]1CCCN1C(=O)C=Cc1ccccc1` the value was 0.624; for `COC(=O)[C@H](C)NC(=O)CCC1CC(OC(=O)NCc2cccc3ccccc23)CC2(CCCC(COC(=O)NCc3ccccc3)O2)O1` (some centres not stated), -0.68; for `CCOC(=O)[C@H](CC(C)C)NC(=O)CCC1CC(OC(=O)NCCc2ccc(F)cc2)CC2(CCCC(COC(=O)NCc3cccc4ccccc34)O2)O1` (some centres not stated), -0.175. For the compound `COC(=O)CC=C[C@@H](C)[C@@H](C=NOC(C)CN1CCCCc2nc(C)c(C)cc21)OC` (some centres not stated), the z-score is -0.793.

As for `CCN1C(=O)[C@H]2[C@H]3[C@H](O)[C@H](O)CC(=NOC[C@@H](O)COCc4ccco4)[C@H]3CC[C@H]2C1=O`, the z-score is -0.0365. For `COCCNC(=O)OCC1CCCC2(CC(OC(=O)NCc3cccc4ccccc34)CC(CCC(=O)N[C@@H](C)C(=O)OC)O2)O1` (some centres not stated) the value was 1.48.
